Reference: PubChem BioAssay (EPA / NIEHS)
Where “and” joins values, the source holds several entries; their conditions need not be identical. Identical values can stand only once. The source holds several records for some structures; these can differ, active in one and inactive in another. Calls of active or inactive are those of the source. The calls were made as follows: active = hit-call score of the fitted dose curve at least 0.9, where 1 is the maximum; inactive = score below 0.9.

These compounds were tested on Macrophage colony-stimulating factor (MCSF), CSF1 (gene 1435) (assay: BSK_hDFCGF_MCSF: BioMAP Diversity Plus: hDFCGF Assay for Macrophage colony-stimulating factor (MCSF) Biomarker Activity (AID 2283060)). Conditions: primary human foreskin fibroblasts; actives raise or lower the signal.
Experimental: BSK_hDFCGF is a cell-based, multiplexed-readout assay that uses foreskin fibroblast, a human skin primary cell, with measurements taken at 24 hours after chemical dosing in a 96-well plate.BSK_hDFCGF_MCSF is an assay component measured in the BSK_hDFCGF assay. It measures M-CSF antibody related to regulation of gene expression using ELISA technology.Data from the assay component BSK_hDFCGF_MCSF was analyzed into 1 assay endpoint. This assay endpoint, BSK_hDFCGF_MCSF, was analyzed with bidirectional fitting relative to DMSO as the negative control and baseline of activity. Using a type of binding reporter, gain or loss-of-signal activity can be used to understand changes in the signaling as they relate to the gene CSF1. Furthermore, this assay endpoint can be referred to as a primary readout, because this assay has produced multiple assay endpoints where this one serves a signaling function. To generalize the intended target to other relatable targets, this assay endpoint is annotated to the cytokine intended target family, where the subfamily is colony stimulating factor.
The levels of cell surface (or secreted, indicated by the prefix "s") biomarker endpoints were measured by ELISA. Overt cytotoxicity to cells in confluent adherent cultures (all systems other than the BT system) was assessed by measuring total protein levels using sulforhodamine B (SRB) staining in parallel cultures at the time of biomarker measurements, indicated as SRB endpoints. For proliferation assays for adherent cell types, individual cell types are cultured at sub-confluence and relative cell numbers quantified by SRB staining at time points optimized for each system (48 h: 3C and CASM3C systems; 72 h: BT and HDF3CGF systems; 96 h: SAg system). SRB was performed by staining cells with 0.1% SRB after fixation with 10% TCA and reading wells at 560 nm.Viability and proliferation of PBMC (T cells) was quantified by Alamar Blue reduction for the SAg and BT systems. For PBMC viability (referred to as PBMC Cytotoxicity within the assay endpoint names), cells were plated (75,000/well in a 96-well plate) and then chemical samples added for 1 h before addition of activators, SEB and TSST-1 (20 ng/mL final concentration each). Cells were incubated for 90 h. Then, Alamar Blue (20 uL/well) (Invitrogen, Cat DAL1100) was added for 6 h, and the plates were read with a fluorescence microplate reader at 546/580 nm (excitation/emission). For PBMC proliferation, cells were plated and activated as above but incubated for only 16 h prior to addition of Alamar Blue. Plates were read after 6 h.
In the case of `O=[N+]([O-])O`, the outcome is reported as “inactive”. For `O=C(O)CCCc1ccc(N(CCCl)CCCl)cc1`, the outcome was “inactive” and the AC50 was 16.6 µM (active). `CC(C)CCCCCCCOC(=O)c1ccccc1C(=O)OCCCCCCCC(C)C` was tested, and the outcome was “inactive”. With `c1ccc(Nc2ccc3ccccc3c2)cc1` the AC50 was 34.4 µM (active). For `C=CC(=O)OCC(CC)CCCC` (centres undefined), the AC50 was 20 µM (active). For `CC(C)(c1cc(Cl)c(O)c(Cl)c1)c1cc(Cl)c(O)c(Cl)c1`, the AC50 was 12.2 µM (active). `C=CCN(CC=C)C(=O)C(Cl)Cl` was tested, and the outcome was “inactive”. In the case of `O=c1[nH]c(Cl)c(Cl)cc1Cl`, the outcome is reported as “inactive”. With `Oc1ccc(C2(c3ccc(O)cc3)c3ccccc3-c3ccccc32)cc1` the AC50 was 2.26 µM (active) and 2.51 µM (active). `[Cd+2].[Cl-].[Cl-]` was tested, and the AC50 was 939 nM (active) and 1.2 µM (active). In the case of `CCC(C)c1cc([N+](=O)[O-])cc([N+](=O)[O-])c1OC(=O)C=C(C)C` (centres undefined), the AC50 is reported as 6.13 µM (active). In the case of `CC(C)(C)C(=O)CCl`, the outcome is reported as “inactive”. In the case of `CC(=O)/C=C/c1ccccc1`, the outcome is reported as “inactive”. `CCCCCCCCCCCC#N` was tested, and the AC50 was 28.8 µM (active). With `O=C1C(Cl)=C(Cl)C(=O)C(Cl)=C1Cl` the AC50 was 20 µM (active). In the case of `Nc1ccc(-c2ccc(N)c(N)c2)cc1N`, the AC50 is reported as 16.1 µM (active). `O=[N+]([O-])c1ccc(Cl)cc1` was tested, and the outcome was “inactive”. In the case of `COC(C)(C)CCC[C@H](C)C/C=C/C(C)=C/C(=O)OC(C)C`, the AC50 is reported as 22.7 µM (active). With `CCc1cc(C)cc(CC)c1-c1c(OC(=O)C(C)(C)C)n2n(c1=O)CCOCC2` the outcome was “inactive”. For `O=C1C=CC(=O)C=C1`, the AC50 was 16 µM (active) and 13.5 µM (active). `CCCC[N+](CCCC)(CCCC)CCCC` was tested, and the outcome was “inactive”. For `O=C(CCl)c1ccccc1`, the AC50 was 5.84 µM (active). `O=[N+]([O-])C=Cc1ccccc1` was tested, and the AC50 was 2.91 µM (active). With `N#CCCCCC#N` the outcome was “inactive”. In the case of `Cc1ccc(OP(=O)(Oc2ccc(C)cc2)Oc2ccc(C)cc2)cc1` (tested in a mixture with another compound), the AC50 is reported as 20 µM (active). In the case of `CC(C)(C)C(O)C(Oc1ccc(-c2ccccc2)cc1)n1cncn1` (centres undefined), the outcome is reported as “inactive”. In the case of `COCC(=O)N(c1c(C)cccc1C)N1CCOC1=O`, the outcome is reported as “inactive”. For `Oc1cc(Cl)ccc1Cl`, the outcome was “inactive”. In the case of `CNC(=O)Oc1cc(C)c(SC)c(C)c1`, the outcome is reported as “inactive”. With `CC1(C)[C@H](C(=O)O[C@H](C#N)c2cccc(Oc3ccccc3)c2)[C@@H]1C=C(Br)Br` the outcome was “inactive”. For `CC(C)COP(=O)(OCC(C)C)OCC(C)C`, the outcome was “inactive”. With `CCCOC(=O)c1ccccc1C(=O)OCCC` the outcome was “inactive”. With `Clc1ccc(-c2ccccc2)cc1` the outcome was “inactive”. `COc1ccc(CO)cc1` was tested, and the outcome was “inactive”. With `CC(C)CCCCCCCOP(=O)(Oc1ccccc1)Oc1ccccc1` the AC50 was 8.47 µM (active). In the case of `O=S(=O)(c1ccccc1)c1ccccc1`, the outcome is reported as “inactive”. `O=c1c2ccccc2c(=O)c2c1cc(Cl)c1[nH]c3c([nH]c12)c(Cl)cc1c(=O)c2ccccc2c(=O)c13` was tested, and the AC50 was 20 µM (active). In the case of `O=P1(NCCCl)OCCCN1CCCl` (centres undefined), the outcome is reported as “inactive”.
